AHR activator: AHR activators, primary screen, cell-based, luminescence, luciferase reporter, human; Aryl hydrocarbon receptor (Homo sapiens), P35869; AHR-responsive luciferase reporter cells; activation, % at 5 µM; 320,000 compounds, 2.5% hits; AID 2796, 2010; in the data active means activation above about 47%;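 further: 0% = vehicle wells and 100% = reference agonist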
Target sequence (P35869 whole entry, looked up): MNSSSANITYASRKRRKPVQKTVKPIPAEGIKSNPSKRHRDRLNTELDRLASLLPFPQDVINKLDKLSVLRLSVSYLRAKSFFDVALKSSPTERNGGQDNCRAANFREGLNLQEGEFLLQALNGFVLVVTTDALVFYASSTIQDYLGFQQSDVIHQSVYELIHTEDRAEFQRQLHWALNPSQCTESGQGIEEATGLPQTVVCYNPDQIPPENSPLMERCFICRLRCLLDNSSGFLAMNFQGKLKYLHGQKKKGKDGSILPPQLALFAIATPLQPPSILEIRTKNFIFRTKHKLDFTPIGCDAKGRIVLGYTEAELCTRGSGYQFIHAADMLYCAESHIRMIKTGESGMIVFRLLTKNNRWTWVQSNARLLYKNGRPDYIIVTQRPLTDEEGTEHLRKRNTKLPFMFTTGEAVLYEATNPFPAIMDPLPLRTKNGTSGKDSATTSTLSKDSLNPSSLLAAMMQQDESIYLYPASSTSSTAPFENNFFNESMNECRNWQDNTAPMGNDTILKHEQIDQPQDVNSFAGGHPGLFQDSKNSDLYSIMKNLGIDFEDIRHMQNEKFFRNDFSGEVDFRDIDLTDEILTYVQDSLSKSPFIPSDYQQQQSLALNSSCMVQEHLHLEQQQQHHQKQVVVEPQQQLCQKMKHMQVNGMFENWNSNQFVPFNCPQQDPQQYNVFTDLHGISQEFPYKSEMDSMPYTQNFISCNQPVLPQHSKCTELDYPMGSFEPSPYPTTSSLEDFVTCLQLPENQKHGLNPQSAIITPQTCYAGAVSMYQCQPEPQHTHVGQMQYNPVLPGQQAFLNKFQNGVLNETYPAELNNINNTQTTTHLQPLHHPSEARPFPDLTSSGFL
esBAF inh: Bmi1 luciferase reporter increase in mESCs, primary screen, esBAF inhibitor project, mouse ES cells, Bmi1 luciferase knock-in, single point; AID 602393, 2012; 350,000 compounds, 2% hits; 24 h; 100% = twice the neutral-well signal; reporter increase, % at 12.5 µM; in the data active means activation above about 40%; inconclusive means no clear call, values can overlap the other calls;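 further: 0% = median of the plate's neutral control wells and 100% = double that signal; a rise in the Bmi1 reporter signal indicates esBAF inhibition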
FXN GAA850 act: FXN promoter activators, primary screen, cell-based, luciferase luminescence, HEK293 lucGAA850; HEK293 lucGAA850 FXN promoter luciferase reporter, 24 h; percent of 10 µM SAHA response; AID 540364, 2011; 360,000 compounds, 0.56% hits; activation, % at 6 µM;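 active means activation above the average of all compounds screened plus 3 SD, cutoff fixed separately per campaign, cut at about 7.5% in these data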;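 further: 0% = DMSO wells and 100% = 10 µM SAHA wells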
Wnt act: Wnt/beta-catenin pathway activators, primary screen, cell-based, plate reader, single point; Wnt/beta-catenin reporter cell assay, activator; activation, % at 9.35 µM; 300,000 compounds, 1.2% hits; in the data active means activation above about 30%, passing the limit was not always enough; inconclusive means no clear call, values can overlap the other calls;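 further: 0% = neutral control wells and 100% = positive control wells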
MITF act: activators of MITF-driven TRPM1 promoter reporter, primary screen, cell-based, SK-MEL-5, luciferase, single point; SK-MEL-5 TRPM1-promoter luciferase, 24 h; % of positive control, neutral wells = 0; activation, % at 12.5 µM; 300,000 compounds, 0.75% hits; AID 588334, 2011;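 active means mean activation of at least 80% with every replicate also reaching 80%; inconclusive means mean reaches 80% but some replicate falls short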;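 further: 0% = neutral control wells and 100% = parthenolide positive control wells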
An asterisk follows results filed as active. Shown are actives, neighbours in structure and some others; about 4.2% of the full set was active somewhere.

How did O=[N+]([O-])c1cccc(-c2ccc(SCc3ccccn3)nn2)c1 do in these assays?
AHR activator: -3; esBAF inh: 42*; FXN GAA850 act: 3; Wnt act: -1; MITF act: 75

What do the screens show for `O=C(C1=C(O)C(=O)N(c2nc3ccc(Cl)cc3s2)C1c1ccco1)c1ccco1` (stereo not drawn)?
AHR activator: 39; esBAF inh: inconclusive; FXN GAA850 act: 5; Wnt act: 33*; MITF act: -14

Results for CCCCCOC(=O)c1ccc(OC(=O)c2cncc(Br)c2)cc1 ?
AHR activator: -1; esBAF inh: 105*; FXN GAA850 act: 4; MITF act: inconclusive

What do the screens show for `COc1ccc(C(=O)C[n+]2cn(C(F)F)c3ccccc32)c(F)c1`?
AHR activator: 17; esBAF inh: 52*; FXN GAA850 act: 2; Wnt act: 14; MITF act: 13

Results for C[C@@H]1CCCCO[C@@H](CN(C)C(=O)Nc2ccc3c(c2)OCO3)[C@H](C)CN([C@@H](C)CO)C(=O)c2cc(NC(=O)Nc3ccc4c(c3)OCO4)ccc2O1 ?
esBAF inh: 37

Results for Fc1ccc(-c2csc(NC3=NCCC3)n2)cc1 ?
AHR activator: 55*; FXN GAA850 act: 2; Wnt act: 0; MITF act: 56

Results for COc1ccc(/[N+]([O-])=C/c2ccco2)cc1 ?
AHR activator: 1; esBAF inh: 55*; FXN GAA850 act: 6; Wnt act: 46*; MITF act: 89*

Results for CN1C2=NCCN2C(=O)c2ccccc21 ?
AHR activator: 52*; esBAF inh: -1; FXN GAA850 act: 4; MITF act: -3

Results for O=C(Nc1cccc(Cl)c1)N1C[C@@H]2[C@H](c3ccccc31)[C@@H](CO)N2C(=O)C1CCCC1 ?
esBAF inh: -5

Results for COc1ccc(/C=C/c2nc3ccccc3n2Cc2ccccc2OC)cc1 ?
AHR activator: 20; FXN GAA850 act: 4; Wnt act: -14; MITF act: 18

How did C[C@H](CO)N1C[C@H](C)[C@@H](CN(C)Cc2ccc(C(=O)O)cc2)Oc2ccc(NC(=O)Nc3ccc(F)cc3)cc2C1=O do in these assays?
esBAF inh: -5

Results for C=CCNc1ncnc2c1[nH]c1ccccc12 ?
AHR activator: 28; esBAF inh: -16; FXN GAA850 act: -3; Wnt act: 2; MITF act: -14

How did N/C(=N\OC(=O)c1ccc(Cl)c(Cl)c1)c1ccccn1 do in these assays?
AHR activator: 72*; esBAF inh: -35; FXN GAA850 act: -1; MITF act: 2

What do the screens show for `C[C@H](CO)N1C[C@H](C)[C@H](CN(C)C(=O)C2CCCCC2)Oc2ncc(-c3ccccc3)cc2C1=O`?
esBAF inh: -6

How did COc1ccc(C(=O)Nc2ccc3c(c2)OCCO3)cc1Br do in these assays?
esBAF inh: 48*; FXN GAA850 act: 6; Wnt act: 2

How did Cc1nc(SCc2ccccc2)nc2c1CCC2 do in these assays?
AHR activator: 0; esBAF inh: 100*; FXN GAA850 act: 7; Wnt act: 16; MITF act: 93*

Results for O=c1[nH]c(CSc2ccccn2)nc2ccccc12 ?
AHR activator: 18; FXN GAA850 act: 5; Wnt act: 31*; MITF act: 59

How did CN(C)c1ccc(NC(=O)c2cccc(C(=O)Nc3ccc(N(C)C)cc3)n2)cc1 do in these assays?
AHR activator: 68*; FXN GAA850 act: 3; MITF act: 11

What do the screens show for `CC(C)NC(=O)N[C@H]1C=C[C@H](CC(=O)NC2Cc3ccccc3C2)O[C@@H]1CO`?
esBAF inh: 1

How did N#CCc1ccc(NC(=O)Nc2cccc3ccccc23)cc1 do in these assays?
AHR activator: 16; esBAF inh: 49*; FXN GAA850 act: 2; MITF act: 16

How did COC(=O)c1ccc(CSc2nc(N)cc(N)n2)cc1 do in these assays?
AHR activator: 0; esBAF inh: 52*; FXN GAA850 act: 1; MITF act: 32

What do the screens show for `Cc1csc(=O)n1CC(=O)OCc1cccc2ccccc12`?
AHR activator: -2; esBAF inh: 58*; FXN GAA850 act: 4; Wnt act: 25

Results for Cc1ccc(S(=O)(=O)Nc2ccc3c(c2)C(=O)N([C@H](C)CO)C[C@H](C)[C@@H](CN(C)CC2CC2)OCCCC[C@@H](C)O3)cc1 ?
esBAF inh: 1

Results for Cc1cccc2cc3ccccc3nc12 ?
AHR activator: 0; FXN GAA850 act: 1; Wnt act: 11

Results for CC(C)NC(=O)N[C@H]1CC[C@H](CCNC(=O)C2CCOCC2)O[C@@H]1CO ?
esBAF inh: -2

Results for C[C@H]1CN([C@@H](C)CO)C(=O)c2cc(C#Cc3cccnc3)cnc2O[C@H]1CN(C)C(=O)CC1CC1 ?
esBAF inh: -3

What do the screens show for `C[C@H]1CN([C@@H](C)CO)C(=O)c2cccc(NC(=O)NC3CCCCC3)c2O[C@H]1CN(C)Cc1ccc(C(F)(F)F)cc1`?
esBAF inh: 0

What do the screens show for `CCCC(=O)Nc1nc2ccc3nc(C)sc3c2s1`?
AHR activator: -1; esBAF inh: 41*; FXN GAA850 act: 0; MITF act: 36

What do the screens show for `CCC(=O)N(C)C[C@H]1Oc2ncc(-c3ccc(C(=O)N(C)C)cc3)cc2C(=O)N([C@@H](C)CO)C[C@H]1C`?
esBAF inh: -2

What do the screens show for `O=[N+]([O-])c1ccc(/C=N/Nc2ccc3ccccc3c2)o1`?
AHR activator: 76*; FXN GAA850 act: 4; Wnt act: 28; MITF act: -14

Results for CC1CC1C(=O)OCc1cc(=O)n2cc(Br)ccc2n1 (stereo not drawn) ?
AHR activator: -2; esBAF inh: 47*; FXN GAA850 act: 4; Wnt act: 41*; MITF act: 80

What do the screens show for `COc1ccc(/C=N\NC(=O)c2ccccc2F)cc1COc1ccc(F)cc1F`?
AHR activator: 14; esBAF inh: -10; FXN GAA850 act: -3; Wnt act: -2; MITF act: -20

What do the screens show for `Cn1c(-c2cc(Br)ccc2O)n[nH]c1=S`?
AHR activator: -3; esBAF inh: -8; FXN GAA850 act: 0; MITF act: 3

What do the screens show for `C[C@H]1CN([C@@H](C)CO)S(=O)(=O)c2ccc(C#CCN(C)C)cc2O[C@@H]1CN(C)Cc1cccnc1`?
esBAF inh: -2

Compound activity (PubChem)
